Assay [1] is described as follows: NCI Yeast Anticancer Drug Screen. Data for the rad50 strain (AID 155).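 Further: 0% = growth of vehicle-only cultures of the same strain.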 The note with it: S. cerevisiae rad50 strain growth inhibition; at 50.0 µM; active compounds read high. The procedure, abridged: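 Compounds were tested on a yeast strain with an engineered DNA damage repair alteration; the reported value is growth inhibition normalised to vehicle treatment.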
Assay [2] in a line: NCI Yeast Anticancer Drug Screen. Data for the mec2-1 strain (AID 157). As to conditions: S. cerevisiae mec2-1 strain, at 50.0 µM, active compounds read high. The procedure, abridged:
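Strain: mec2-1 (DNA repair/cell cycle alteration). Compound exposure, then growth measured; inhibition expressed relative to vehicle.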

A short description of assay [3]: NCI Yeast Anticancer Drug Screen. Data for the sgs1 mgt1 strain (AID 161).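 Further: 0% = growth of cultures given vehicle only.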 The note with it: S. cerevisiae sgs1 mgt1 strain, at 50.0 µM, active compounds read high. The procedure, abridged:
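Read-out: growth inhibition vs vehicle controls. Cells: mutant yeast strain deficient in DNA damage repair.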

Assay [4] in a line: NCI Yeast Anticancer Drug Screen. Data for the cln2 rad14 strain (AID 165).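 Further: 0% = growth equal to vehicle treated cultures.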 The note with it: S. cerevisiae cln2 rad14 strain, at 50.0 µM, active compounds read high. An outline of the steps: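 Compounds are applied to the cln2 rad14 yeast strain, and growth is then compared with that of vehicle-treated cultures to give inhibition.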
A short description of assay [5]: NCI Yeast Anticancer Drug Screen. Data for the bub3 strain (AID 167). As to conditions: S. cerevisiae bub3 mutant strain, at 50.0 µM, active compounds read high. The procedure, abridged: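 Growth of a checkpoint-deficient yeast mutant is measured after compound exposure. Values represent inhibition relative to vehicle.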
Assay [6] in a line: NCI Yeast Anticancer Drug Screen. Data for the mlh1 rad18 strain (AID 175). As to conditions: S. cerevisiae mlh1 rad18 strain growth inhibition; at 50.0 µM; active compounds read high. An outline of the steps: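 Read-out is yeast growth inhibition, calculated against vehicle-only controls. The compound was applied to a strain engineered with DNA damage repair alterations.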

This is an account of results in PubChem BioAssay (NCI).

The panel holds about 79,000 compounds, 15% with a hit somewhere; the sample as a whole holds those more often. Unmarked numbers belong to inactive results. Active and inactive are the calls of the source. No stated cut-off is given here; in the data, active means growth inhibition above about 70%; inactive means the rest. Where a SMILES comes first, the peptide text is derived from it. [ ]: non-standard residue; d: D form. ΔPro = O=C(O)[CH]1C=CCN1

As for `CSc1ccc(C(=O)C[n+]2cc3ccccc3cc2C)cc1`, the growth inhibition in assay [1] was -34.4%; in assay [2] it was -2.5%; in assay [3] it was -16.1%; in assay [4] it was -26.6%; in assay [5] it was 2.75%; in assay [6] it was 0.7%.

On to `CN1CCCCCC1`, for which the growth inhibition in assay [1] is -8.05%; in assay [2] it was -8.45%; in assay [3] it was 5.95%; in assay [4] it was -4.95%; in assay [5], -10.9%; in assay [6], -0.85%.

`COc1nc(C(=O)O)c(Cl)c(OC)c1Cl`: the growth inhibition in assay [1] was -34.6%; in assay [2] it was -21.8%; in assay [3], -40.5%; in assay [4], -4.95%; in assay [5] it was -39.6%; in assay [6] it was -35%.

As for `O=C(COc1ccc(Cl)cc1)Nc1cccc([N+](=O)[O-])c1`, the growth inhibition in assay [1] is 2.55%; in assay [2], 17.1%; in assay [3], 2.45%; in assay [4], -5.7%; in assay [5], 18.9%; in assay [6], 6.7%.

Consider `CC1CCC(C(C)C)=C(C2CCCCC2)C1` (stereo not given), for which the growth inhibition in assay [1] is -2.15%; in assay [2], 1.65%; in assay [3], -3.65%; in assay [4] it was -7.05%; in assay [5] it was -9.8%; in assay [6], 6.65%.

For the compound `O=c1c(Cc2ccccc2)coc2ccccc12`, the growth inhibition was 30.6% in assay [1]; 14.6% in assay [2]; 21.4% in assay [3]; -14.2% in assay [4]; 27.5% in assay [5]; -1.5% in assay [6].

For `CCC1c2c(cc(=O)[nH]c2O)C(=O)N1Cc1ccccc1` (stereo not given), the growth inhibition in assay [1] is 12.3%; in assay [2] it was 6.4%; in assay [3], 7.75%; in assay [4], 4.25%; in assay [5], 1.15%; in assay [6] it was -0.1%.

Regarding `C[Si](C)(C)CCCn1ccc(=O)[nH]c1=O`, the growth inhibition is 45.6% in assay [1]; 7.45% in assay [2]; 27.8% in assay [3]; -8.15% in assay [4]; 29.4% in assay [5]; -26.3% in assay [6].

On to `COC(=O)c1ccc(Cl)c(Cl)c1Cl`, for which the growth inhibition in assay [1] is -3.6%; in assay [2], -7.35%; in assay [3] it was -19.6%; in assay [4], -11.8%; in assay [5] it was 6.1%; in assay [6], -26.3%.

For `C=CCSc1nc2ccc(N3C(=O)C4C5C=CC(C5)C4C3=O)cc2s1` (stereo not given), the growth inhibition was -15.2% in assay [1]; -2.75% in assay [2]; -6.35% in assay [3]; -17.6% in assay [4]; -8.3% in assay [5]; -27.9% in assay [6].

Regarding `CCC(C#N)NC(=O)NC(C#N)CC` (stereo not given), the growth inhibition was 0.75% in assay [1]; 14.6% in assay [2]; -9.7% in assay [3]; -1.6% in assay [4]; -16.9% in assay [5]; -42.1% in assay [6].

As to `CC12CCC3c4ccc(O)cc4C(=O)CC3C1CCC2O` (stereo not given), the growth inhibition in assay [1] is -16.1%; in assay [2], 7.6%; in assay [3], 5.8%; in assay [4], -29.8%; in assay [5], -11.2%; in assay [6] it was -17.6%.

Consider `O=C(O)C1C=CCN1C(=O)C1C=CCN1C(=O)C1C=CCN1` (stereo not given) (H-[ΔPro]-[ΔPro]-[ΔPro]-OH; configuration not given here), for which the growth inhibition in assay [1] is -68.7%; in assay [2], -38.6%; in assay [3], -25.5%; in assay [4] it was 0.05%; in assay [5], 0.25%; in assay [6] it was -31.5%.

As to `CCN(CC)c1ccc(-c2ccccc2)cc1`, the growth inhibition in assay [1] was 28.1%; in assay [2], 5.4%; in assay [3] it was -8.45%; in assay [4], -69.4%; in assay [5], 2.9%; in assay [6], 8.5%.

For `COC1c2ccccc2C=CN1c1ccc([N+](=O)[O-])cc1[N+](=O)[O-]` (stereo not given), the growth inhibition in assay [1] is 61.8%; in assay [2] it was 70.4% (active); in assay [3], 69.2%; in assay [4], 27.4%; in assay [5] it was 59.1%; in assay [6], 71.2% (active).

Regarding `CCn1c(=O)c2c3ccc(O)cc3[nH]c2c2ccc(O)cc21`, the growth inhibition in assay [1] was -63.7%; in assay [2], -74.6%; in assay [3], -4.8%; in assay [4], -14.6%; in assay [5] it was -23.8%; in assay [6] it was -43.5%.

With `CN(NC(=O)CCCl)C1=NCCCCN1`, the growth inhibition is -6.6% in assay [1]; -17.9% in assay [2]; -4.95% in assay [3]; 43.5% in assay [4]; -0.5% in assay [5]; 19.4% in assay [6].

Consider `N#C/C(=C\c1c[nH]c2ccccc12)C(=O)c1ccc(O)c(O)c1`, for which the growth inhibition in assay [1] is -6.55%; in assay [2] it was 0.25%; in assay [3], -20.6%; in assay [4], 18.1%; in assay [5], 2.95%; in assay [6], -6.95%.

`Nc1nnc(Cc2cccc3ccccc23)o1`: the growth inhibition in assay [1] is -1.05%; in assay [2], -11.4%; in assay [3], -13.1%; in assay [4] it was -0.7%; in assay [5], -15.6%; in assay [6], 1.1%.

As for `CCc1c([N+](=O)[O-])cc(C(C)(C)C)c(OC)c1[N+](=O)[O-]`, the growth inhibition in assay [1] is -9.05%; in assay [2], -9.75%; in assay [3], 0.6%; in assay [4] it was -17.6%; in assay [5] it was 20.2%; in assay [6] it was -31.6%.
